Assay results from PubChem BioAssay AID1159580 (chemical genetic matrix, 2015).
Hit rate of the full screen: of about 5,500 compounds, about 2,000 (36%) were called active. Inconclusive results (about 18%) are left out. Cut-off read from the data, not from the text of the source: active = normalized growth mostly below about 0.91 (no sharp cut-off); inconclusive = no clear call, values can overlap the other calls; inactive = mostly above about 0.92. The list shows a part of the results.

Assay: chemical genetic growth profiling, strain panel (AID 1159580);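 note: tested at 20 µM; growth read once vehicle control cultures reached saturation at 30 °C; 1 = growth at the plate median or of vehicle wells; lower values mean less growth of the strain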
Conditions: growth OD
[1] = S. cerevisiae deletion strains, locus YHR030C, strain SLT2, stronger effect = lower value
[2] = S. cerevisiae deletion strains, locus YJL095W, strain BCK1, stronger effect = lower value
[3] = S. cerevisiae deletion strains, locus YHR079C, strain IRE1, stronger effect = lower value
[4] = S. cerevisiae deletion strains, locus YJR066W, strain TOR1, stronger effect = lower value
[5] = S. cerevisiae deletion strains, locus YLR113W, strain HOG1, stronger effect = lower value
[6] = S. cerevisiae deletion strains, locus YNL183C, strain NPR1, stronger effect = lower value
[7] = S. cerevisiae deletion strains, locus YOR231W, strain MKK1, stronger effect = lower value
[8] = S. cerevisiae deletion strains, locus YPL256C, strain CLN2, stronger effect = lower value

Measured: normalized growth

C=C[C@](C)(O)CCC=C(C)C
inactive: S. cerevisiae deletion strains, locus YBR021W, strain FUR4, stronger effect = lower value 1.01 | S. cerevisiae deletion strains, locus YBR229C, strain ROT2, stronger effect = lower value 1 | S. cerevisiae deletion strains, locus YCL029C, strain bik1, stronger effect = lower value 1.02 | S. cerevisiae deletion strains, locus YDL035C, strain GPR1, stronger effect = lower value 1.04 | S. cerevisiae deletion strains, locus YDL074C, strain BRE1, stronger effect = lower value 1.06 | S. cerevisiae deletion strains, locus YDL101C, strain DUN1, stronger effect = lower value 1.01 | S. cerevisiae deletion strains, locus YDL134C, strain PPH21, stronger effect = lower value 1 | S. cerevisiae deletion strains, locus YDL185W, strain tfp1, stronger effect = lower value 1.02 | S. cerevisiae deletion strains, locus YDL192W, strain arf1, stronger effect = lower value 1.01 | S. cerevisiae deletion strains, locus YDR101C, strain arx1, stronger effect = lower value 1.04 | S. cerevisiae deletion strains, locus YDR162C, strain NBP2, stronger effect = lower value 1 | S. cerevisiae deletion strains, locus YDR318W, strain mcm21, stronger effect = lower value 0.986 | S. cerevisiae deletion strains, locus YDR388W, stronger effect = lower value 1.01 | S. cerevisiae deletion strains, locus YDR502C, strain sam2, stronger effect = lower value 0.999 | S. cerevisiae deletion strains, locus YEL061C, strain CIN8, stronger effect = lower value 1 | S. cerevisiae deletion strains, locus YER110C, stronger effect = lower value 1.01 | S. cerevisiae deletion strains, locus YER155C, strain BEM2, stronger effect = lower value 1.01 | S. cerevisiae deletion strains, locus YER167W, strain BCK2, stronger effect = lower value 1.01 | S. cerevisiae deletion strains, locus YGL078C, strain dbp3, stronger effect = lower value 1.02 | S. cerevisiae deletion strains, locus YGL086W, strain mad1, stronger effect = lower value 1.05 | S. cerevisiae deletion strains, locus YGL248W, strain PDE1, stronger effect = lower value 0.995 | S. cerevisiae deletion strains, locus YGR135W, strain pre9, stronger effect = lower value 1.01 | S. cerevisiae deletion strains, locus YGR252W, strain gcn5, stronger effect = lower value 0.977 | [1] 1.01 | S. cerevisiae deletion strains, locus YHR079C, strain IRE1 (second series), stronger effect = lower value 1.01 | S. cerevisiae deletion strains, locus YHR094C, strain hxt1, stronger effect = lower value 1.01 | S. cerevisiae deletion strains, locus YHR129C, strain ARP1, stronger effect = lower value 1.02 | S. cerevisiae deletion strains, locus YHR200W, strain rpn10, stronger effect = lower value 1.01 | S. cerevisiae deletion strains, locus YIL066C, strain RNR3, stronger effect = lower value 1.01 | S. cerevisiae deletion strains, locus YIL073C, strain SPO22, stronger effect = lower value 1.03 | S. cerevisiae deletion strains, locus YIL125W, strain kgd1, stronger effect = lower value 1.02 | S. cerevisiae deletion strains, locus YIR030C, strain dcg1, stronger effect = lower value 0.998 | [2] 0.988 | S. cerevisiae deletion strains, locus YJL134W, strain LCB3, stronger effect = lower value 0.999 | S. cerevisiae deletion strains, locus YJL168C, strain set2, stronger effect = lower value 1.01 | S. cerevisiae deletion strains, locus YJL187C, strain SWE1 (second series), stronger effect = lower value 1 | S. cerevisiae deletion strains, locus YJR043C, strain POL32, stronger effect = lower value 1.04 | S. cerevisiae deletion strains, locus YJR075W, strain HOC1, stronger effect = lower value 1 | S. cerevisiae deletion strains, locus YKL009W, strain mrt4, stronger effect = lower value 1.05 | S. cerevisiae deletion strains, locus YKL068W, stronger effect = lower value 1 | S. cerevisiae deletion strains, locus YKL085W, strain MDH1 (second series), stronger effect = lower value 0.995 | S. cerevisiae deletion strains, locus YKL085W, strain MDH1, stronger effect = lower value 0.995 | S. cerevisiae deletion strains, locus YKL190W, strain CNB1, stronger effect = lower value 1 | S. cerevisiae deletion strains, locus YKR001C, strain vps1, stronger effect = lower value 1.06 | S. cerevisiae deletion strains, locus YLR039C, strain RIC1, stronger effect = lower value 1.03 | S. cerevisiae deletion strains, locus YLR058C, strain SHM2, stronger effect = lower value 0.997 | S. cerevisiae deletion strains, locus YLR102C, strain apc9, stronger effect = lower value 1.01 | S. cerevisiae deletion strains, locus YLR262C, strain YPT6, stronger effect = lower value 1.01 | S. cerevisiae deletion strains, locus YLR268W, strain sec22, stronger effect = lower value 1.06 | S. cerevisiae deletion strains, locus YLR330W, strain CHS5, stronger effect = lower value 1.02 | S. cerevisiae deletion strains, locus YLR342W, strain FKS1 (second series), stronger effect = lower value 1.05 | S. cerevisiae deletion strains, locus YLR371W, strain rom2, stronger effect = lower value 1.02 | S. cerevisiae deletion strains, locus YLR418C, strain cdc73, stronger effect = lower value 0.984 | S. cerevisiae deletion strains, locus YML016C, strain PPZ1, stronger effect = lower value 1.01 | S. cerevisiae deletion strains, locus YML032C, strain rad52, stronger effect = lower value 0.973 | S. cerevisiae deletion strains, locus YML124C, strain tub3, stronger effect = lower value 0.999 | S. cerevisiae deletion strains, locus YMR078C, strain ctf18, stronger effect = lower value 1.01 | S. cerevisiae deletion strains, locus YMR223W, strain ubp8, stronger effect = lower value 0.994 | S. cerevisiae deletion strains, locus YMR307W, strain GAS1, stronger effect = lower value 1.03 | S. cerevisiae deletion strains, locus YNL067W, strain RPL9B, stronger effect = lower value 1.01 | S. cerevisiae deletion strains, locus YNL233W, strain BNI4, stronger effect = lower value 1 | S. cerevisiae deletion strains, locus YNL250W, strain rad50, stronger effect = lower value 1.02 | S. cerevisiae deletion strains, locus YNL271C, strain bni1, stronger effect = lower value 1.01 | S. cerevisiae deletion strains, locus YNL298W, strain CLA4, stronger effect = lower value 1.02 | S. cerevisiae deletion strains, locus YNL307C, strain MCK1, stronger effect = lower value 1.03 | S. cerevisiae deletion strains, locus YNL322C, strain KRE1, stronger effect = lower value 1 | S. cerevisiae deletion strains, locus YNR052C, strain pop2, stronger effect = lower value 0.997 | S. cerevisiae deletion strains, locus YOL006C, strain TOP1, stronger effect = lower value 1.1 | S. cerevisiae deletion strains, locus YOL012C, strain htz1 1.44 | S. cerevisiae deletion strains, locus YOL147C, strain pex11, stronger effect = lower value 1 | S. cerevisiae deletion strains, locus YOR061W, strain CKA2, stronger effect = lower value 1 | S. cerevisiae deletion strains, locus YOR069W, strain VPS5, stronger effect = lower value 1.01 | S. cerevisiae deletion strains, locus YOR136W, strain idh2, stronger effect = lower value 1.01 | S. cerevisiae deletion strains, locus YOR144C, strain elg1, stronger effect = lower value 1.01 | S. cerevisiae deletion strains, locus YOR184W, strain ser1, stronger effect = lower value 1.05 | S. cerevisiae deletion strains, locus YOR316C, strain cot1, stronger effect = lower value 1.01 | S. cerevisiae deletion strains, locus YPL241C, strain CIN2, stronger effect = lower value 0.998 | S. cerevisiae deletion strains, locus YPR119W, strain clb2, stronger effect = lower value 1 | S. cerevisiae deletion strains, locus YPR141C, strain kar3, stronger effect = lower value 1 | S. cerevisiae deletion strains, locus YPR163C, strain tif3, stronger effect = lower value 1 | S. cerevisiae deletion strains, locus YPR167C, strain met16, stronger effect = lower value 0.999 | S. cerevisiae deletion strains, strain wtn01, stronger effect = lower value 1.07 | S. cerevisiae strains, strain wild type, stronger effect = lower value 1.01

CC(C)=CCC/C(C)=C/CC/C(C)=C/CO
active: [1] 0.416 | [3] 0.506 | [2] 0.609 | [4] 0.804 | [5] 0.35 | [6] 0.732 | [7] 0.407 | [8] 0.388

CC(C)=CCC/C(C)=C/CC/C(C)=C/CC/C(C)=C/CO
inactive: [1] 1.06 | [3] 1.05 | [2] 1.04 | [4] 0.944 | [5] 0.975 | [6] 0.932 | [7] 0.998 | [8] 1.08
